# Source: PubChem
# HCV inhibitor: HCV inhibition. Huh7.5.1 HCVcc-Cre infection, luciferase reporter, 44 h. Potency, µM (doses to about 41.8 µM), for inactives: at the highest dose activity change, negative = inhibition, usual class: inhibitors. actives 3.4% (n = 340,000). AID 651820; further: potency means the concentration at half of the fitted maximal effect
#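 Antiviral activity was scored by luciferase reporter output from cells infected with HCVcc-Cre (~0.5 moi) in presence of compound, 44 h infection period, cells seeded 1,000/well 4 h prior.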
# HCMV antiviral: blocks human cytomegalovirus replication. HFF cells, HCMV-luciferase reporter, 72 h; hits give low values. activity change, negative = inhibition, % at 57.5 µM. actives 4.5% (n = 410,000). AID 1259415; in the data active means activity change below about -60%; inconclusive means no clear call, values can overlap the other calls; inactive means above about -39%
#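 Screen run at 2 compound doses on HFFs infected with reporter HCMV, MOI 1 PFU/cell. Luciferase activity from cell lysates at 72 h post infection gave inhibition relative to buffer-only and Salinomycin wells.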
# Vaccinia Venus: inhibitors of vaccinia virus (Venus reporter); Potency, µM (doses to about 36.5 µM), without a hit: at the highest dose activity change, negative = inhibition, usual class: inhibitors; AID 720580; Vaccinia virus Venus reporter expression, fluorescence; actives 0.46% (n = 330,000); calls by dose curve; tested in A549 cells; further: potency means the concentration at half of the fitted maximal effect; nearly all actives have a fitted effect of over 30% in size
# FMDV inh: foot and mouth disease virus antiviral activity; FMDV antiviral cell-based qHTS; AID 1159524; actives 1.2% (n = 410,000); Potency, µM (titrated, usually from 57.9 µM), inactives show top-dose activity change, negative = inhibition, most hits filed as inhibitors; calls by dose curve; tested in HEK293T cells; further: read-out not given here; potency means the concentration at half of the fitted maximal effect; nearly all actives have a fitted effect of over 45% in size
# Sm TGR inh: blocks Schistosoma mansoni thioredoxin glutathione reductase | Q962Y6 | purified TGR, DTNB reduction, TNB absorbance 405 nm | Potency, µM (series often up to 114 µM), for the others: at the highest dose activity change, negative = inhibition, usual class: inhibitors | actives 3% (n = 360,000); further: potency means the concentration at half of the fitted maximal effect; nearly all actives have a fitted effect of over 60% in size
#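 TGR 20 nM + NADPH 100 uM (dispensed conc.), cpd preinc 15 min RT; start with NADPH (500 uM addition) then DTNB (15 mM addition). Kinetic TNB absorbance, 405 nm filter. Four-parameter Hill fit across titration.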
# Vaccinia mCherry: inhibitors of vaccinia virus infection (mCherry reporter signal); Vaccinia virus mCherry reporter infection, fluorescence; AID 720579; Potency, µM (doses to about 36.5 µM), for inactives: at the top dose activity change, negative = inhibition, most hits filed as inhibitors; actives 0.63% (n = 310,000); calls by dose curve; tested in A549 cells; further: potency means the concentration at half of the fitted maximal effect; nearly all actives have a fitted effect of over 35% in size
# Starred values were filed as active, the others as inactive; i = inactive; u = inconclusive; x = not tested or not shown; [ ] = dose if it differs, or a comment. Most compounds without a hit are left out; they make up all but 9.3% or so of the library. Unless noted, the call rests on the fitted dose curve; in most records, active means well fitted curve in the direction sought with a large enough effect; inconclusive means small, poorly fitted or top-dose-only effect, or another doubt; inactive means no such curve, though single readings can be large; an effect the other way counts as inactive or inconclusive. On the % scale 0 is the no-effect control and ±100 the full control effect.
SMILES,HCV inhibitor,HCMV antiviral,Vaccinia Venus,FMDV inh,Sm TGR inh,Vaccinia mCherry
O=C(N/N=C/C=C\c1ccc([N+](=O)[O-])cc1)c1cccnc1,2%,34,15%,1%,-24%,-7%
CN(c1ccc(C(=O)N2CCOCC2)cc1)S(=O)(=O)c1ccc(Cl)cc1,26%,27,-10%,-15%,0%,-1%
O=C(Nc1nc2cc3c(cc2s1)OCO3)c1ccco1,0%,0,-7%,-75%,-18%,i
COc1ccc(Br)cc1CNC(=O)CCC(=O)N1CCSc2ccccc21,-30%,-4,-8%,-21%,0%,-14%
O=c1[nH]c2ccccc2c2oc(CCl)nc12,-13%,0,2%,u,6.3µM*,-7%
CN1CCN(c2ccc(NC(=O)c3ccc(C(F)(F)F)cc3)cn2)CC1,11µM*,-38,-3%,u,-1%,-15%
CCC1CCCCN1C(=O)c1cc(COc2ccc(-n3cncn3)cc2)on1 (stereo not given),32µM*,-61*,-20%,u,-13%,-3%
Cc1ccc(-c2nc(CS(=O)CC(=O)NCCN3CCOCC3)c(C)o2)cc1 (stereo not given),-1%,39,-10%,-16%,-20%,-2%
CCOc1cc(C)nc(NCc2ccccc2)n1,-2%,26,-27%,7%,3%,-3%
COc1ccccc1NC(=O)CSc1nc2n[nH]c(C)c2c(=N)n1-c1ccccc1Cl,11µM*,-7,x,u,8%,x
C#CCNC(=O)C1=C[C@@H](C2CCCCC2)C[C@@H](OCCCCO)O1,-4%,-15,-10%,6%,13µM*,i
c1ccc2c(SCc3cn4ccccc4n3)nncc2c1,8%,-60*,x,59%,-11%,x
Cc1ccc2oc(=O)c3cc(C(=O)NCCCN4CCCCCC4)sc3c2c1,u,0,-6%,-7%,-30%,3%
Cc1ccc(-c2cc(C(=O)NC3=NCCS3)c3cc(Br)ccc3n2)o1,-4%,x,x,x,2.8µM*,x
COc1ccc(/C=C/C(=O)Oc2cc(O)cc(O)c2)cc1,20%,-31,-7%,0%,1%,-13%
O=C(NCC1CCOCC1)c1cc(COc2cccc(C(F)(F)F)c2)on1,u,-33,-25%[7.34 µM],-26%,-21%,-6%[7.34 µM]
COc1ccc(C(C(=O)NC2CCCCC2)N(C(=O)CCl)c2ccc(OC)cc2)cc1 (stereo not given),1µM*,x,-17%,8.9µM*,-22%,i
CCCNC(=O)c1ccc2c(=O)c(O)c(-c3ccc(C)cc3)[nH]c2c1,-20%[8.37 µM],-30,u,-23%,10%,13µM*
CCOc1ccc(/C=N/NC(=O)CN2CCSCC2)cc1,13%,22,-10%,-2%,-2%,-10%
CCOc1cccc2sc(=NC(=O)c3ccco3)n(CC(=O)OC)c12,11µM*,0,-8%,0%,-17%,i
COc1ccccc1N1CCN(c2nc(CNC(=O)c3ccc(C)c(C)c3)nc3ccccc23)CC1,x,x,0%,2%,x,i
O=C(COc1ccc(C(=O)c2ccccc2)cc1)NC1CCCCCC1,11µM*,u,-15%,u,8%,-23%
COC(=O)N/N=C/c1cn(CCOc2ccccc2OC)c2ccccc12,-3%,x,x,-21%,-3%,x
COc1ccc(C(C)=O)cc1CN(C)C,17%,-18,x,9%,5µM*,x
Cc1c(C(=O)NC(=S)Nc2ccc(NC(=O)c3cccs3)cc2)oc2ccccc12,-13%,-35,-8%,-14%,0.63µM*,-8%
SMILES,HCV inhibitor,HCMV antiviral,Vaccinia Venus,FMDV inh,Sm TGR inh,Vaccinia mCherry
Cc1cccc(CSc2nc3c(c(=O)[nH]2)C(c2cccc(O)c2)CC(=O)N3)c1 (stereo not given),x,14,-13%,-12%,-2%,-5%
CC(C)OC(=O)/C(=C/c1ccco1)c1ccccc1,5%,-12,-18%,-14%,10µM*,-24%
CCc1c(C)sc2c1CCN(Cc1ccccc1F)C2c1ccccc1 (stereo not given),x,-105*,-15%,u,-2%,-17%
Cc1cccc(C(=O)Nc2ccc3oc(-c4ccncc4)nc3c2)c1,x,u,-8%[7.34 µM],u,-8%,-12%[7.34 µM]
COc1cc(C(N)=O)cc(Cl)c1OCc1ccccc1,-6%,25,-14%,17%,4%,i
Cc1ccc(CN(Cc2ccco2)C(=O)c2ccco2)cc1,u,-29,x,0%,0%,x
CCOC(=O)c1cc(-c2ccc(C)o2)nn1CCC#N,-12%,44,-20%,-3%,18µM*,x
O=C(CCN1C(=O)/C(=C/c2ccccc2Cl)SC1=S)NC1CCCC1,u,-6,-10%,-27%,5%,-9%
c1ccc(Cn2c3ccccc3c3nnc(SCCN4CCCCC4)nc32)cc1,-21%,-60*,-2%,-25%,-2%,-5%
Cc1cc(C)c2c(n1)nn1c(NCCCN(C)C)cc(C)nc21,22µM*,95,x,2%,u,x
CCc1ccccc1NC(=O)C(=O)NCC(c1cccnc1)N1CCc2ccccc21 (stereo not given),x,-8,-17%,u,-5%,-13%
COc1cc(-c2nc(-c3ccccc3)c(-c3cc([N+](=O)[O-])ccc3C)[nH]2)cc(OC)c1OC,13µM*,-73*,u,-25%,5%,x
O=C(CN(c1ccc2c(c1)OCCO2)S(=O)(=O)c1ccccc1)NCc1ccc(Cl)cc1,u,u,-20%,-12%,0%,-21%
COc1ccc(CN2CCN(C(=O)c3ccc(S(=O)(=O)N4CCCCCC4)cc3)CC2)cc1F,u,-77*,-24%,14µM*,-19%,u
CC(C)C[C@H]1CN([C@@H](CC(C)C)CN2CCCC2CN2C(=S)NC[C@@H]2Cc2ccc(O)cc2)C(=S)N1CC1CCCCCC1 (stereo not given in full),5%,-70*,u,u,x,u
N#Cc1ccc(Oc2nc(Nc3ccc(F)cc3)nc(N3CCCC3)n2)cc1,-5%,17,x,u,1%,x
Cc1cccc2nc(CSCc3ccco3)cn12,13%,159,5%,7%,28µM*,x
Cc1cccc(NC(=O)CCCCCN2C(=O)c3ccccc3C2=O)n1,12%,-38,-9%,-1%,3%,x
Nn1c(SCc2ccccc2)nc2ccccc21,-15%,59,-1%,73%,-2%,1%
O=S(=O)(NCCc1csc(-c2cccnc2)n1)c1cc(F)ccc1F,-17%,-61*,-16%,40%,-14%,-17%
CC(C)(C)c1ccc(NC(=O)COc2ccc(-n3ccnc3)cc2)cc1,5µM*,-86*,u,11µM*,2%,x
O=C(O)c1ccc(NC(=S)NC(=O)c2ccc(-c3ccc(Br)cc3)o2)cc1,20%,18,-25%,-2%,32µM*,-2%
CCOC(=O)c1c(C)[nH]c(C(=O)OCc2c(C)noc2C)c1C,11µM*,-33,u,u,6%,x
